KDM5B inh – blocks human KDM5B histone demethylase activity; Q9UGL1; actives 2.6% (n = 220,000); AID 1347165; Potency, µM (top dose mostly 57.7 µM), actives largely listed as inhibitors; KDM5B demethylase, FDH-coupled NADH fluorescence (FDH is formaldehyde dehydrogenase); active means well fitted inhibition curve with a large enough effect; further: 0% is about no effect; nearly all actives have a fitted effect of over 70% in size
Target sequence (Q9UGL1 whole entry, looked up): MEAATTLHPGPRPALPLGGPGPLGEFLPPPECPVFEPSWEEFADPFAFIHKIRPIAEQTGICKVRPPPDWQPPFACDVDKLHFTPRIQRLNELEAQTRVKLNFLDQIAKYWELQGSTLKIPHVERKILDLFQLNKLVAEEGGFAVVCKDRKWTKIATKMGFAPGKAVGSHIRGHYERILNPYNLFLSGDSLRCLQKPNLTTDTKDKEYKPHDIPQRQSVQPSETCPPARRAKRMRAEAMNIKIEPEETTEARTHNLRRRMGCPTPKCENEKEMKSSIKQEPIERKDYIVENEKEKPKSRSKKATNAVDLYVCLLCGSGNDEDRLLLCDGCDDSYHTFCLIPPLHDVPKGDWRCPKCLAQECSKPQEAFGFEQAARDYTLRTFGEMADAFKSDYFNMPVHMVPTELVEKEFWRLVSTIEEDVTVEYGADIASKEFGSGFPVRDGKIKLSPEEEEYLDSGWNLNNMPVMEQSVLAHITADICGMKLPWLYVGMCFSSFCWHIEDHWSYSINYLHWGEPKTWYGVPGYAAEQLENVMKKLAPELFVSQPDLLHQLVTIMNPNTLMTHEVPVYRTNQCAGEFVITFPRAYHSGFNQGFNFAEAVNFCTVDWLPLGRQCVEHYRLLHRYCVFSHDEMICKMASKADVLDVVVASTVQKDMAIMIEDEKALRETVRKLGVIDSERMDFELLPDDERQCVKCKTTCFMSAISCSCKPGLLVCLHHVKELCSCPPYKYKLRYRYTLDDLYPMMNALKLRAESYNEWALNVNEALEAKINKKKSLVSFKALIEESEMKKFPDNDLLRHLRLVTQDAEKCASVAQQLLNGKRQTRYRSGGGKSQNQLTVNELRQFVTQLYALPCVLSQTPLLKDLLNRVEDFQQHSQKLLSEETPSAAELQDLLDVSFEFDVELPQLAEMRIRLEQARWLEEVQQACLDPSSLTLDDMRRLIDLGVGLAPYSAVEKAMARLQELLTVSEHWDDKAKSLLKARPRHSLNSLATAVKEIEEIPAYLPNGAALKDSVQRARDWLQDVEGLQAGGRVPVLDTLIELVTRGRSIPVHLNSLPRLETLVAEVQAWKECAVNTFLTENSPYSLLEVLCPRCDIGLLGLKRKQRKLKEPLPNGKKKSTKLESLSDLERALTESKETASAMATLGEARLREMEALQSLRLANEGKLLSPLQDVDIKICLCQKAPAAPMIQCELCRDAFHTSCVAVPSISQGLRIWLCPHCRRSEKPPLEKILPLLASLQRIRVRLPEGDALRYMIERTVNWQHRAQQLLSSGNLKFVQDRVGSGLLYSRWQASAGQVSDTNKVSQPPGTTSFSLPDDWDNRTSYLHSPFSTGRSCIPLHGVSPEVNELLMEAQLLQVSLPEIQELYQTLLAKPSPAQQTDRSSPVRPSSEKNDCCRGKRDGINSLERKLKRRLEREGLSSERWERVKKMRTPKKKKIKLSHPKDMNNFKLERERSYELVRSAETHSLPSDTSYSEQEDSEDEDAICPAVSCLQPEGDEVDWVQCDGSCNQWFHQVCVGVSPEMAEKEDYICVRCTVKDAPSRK
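Measured: NADH fluorescence change, 30 min, RT. System: KDM5BΔAP 200 nM final, H3K4me3 peptide, α-KG, Fe(II), ascorbate, NAD⁺ plus FDH, pH 7.5 HEPES. Compounds: titrated, 10 min pre-incubation with enzyme.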
* hit, by the source's call; i = inactive. The sample as a whole holds a higher share of hits than the screen did. Potency means the concentration at half of the fitted maximal effect.

SMILES | KDM5B inh
N#Cc1cccc(C(=O)N2CCC(n3cc(-c4nc(-c5ccccc5)no4)nn3)C2)c1 (stereo not drawn) | i
COc1ccc(C(=O)N[C@@H]2CN(c3ncccn3)C[C@H]2CN(C)C)c(OC)n1 | 25µM*
CC(C)C(=O)N1Cc2ccccc2CC2(CCCN(Cc3ccccc3)C2)C1 (stereo not drawn) | i
C=CCCC(CN1CCCOCC1)Oc1ccc2cccc(OC)c2n1 (stereo not drawn) | 32µM*
CCOCC1(C)COc2ccc(C(=O)NCc3cc(OC)cc(OC)c3)cc2N1 (stereo not drawn) | 32µM*
OCC1(CO)CCCC12COC(c1ccccc1)OC2 (stereo not drawn) | i
COc1ccc2[nH]c(C)c(C(=O)CN3CCC(Cc4ccccc4)CC3)c2c1 | i
COC(=O)[C@@H]1Cc2ncn(Cc3ccc(OC)cc3)c2CN1C(=O)C1CCCCC1 | i
CCSC1=Nc2c(cnn2-c2ccc(C)c(Cl)c2)C2=NCCCN12 | i
CON(C)C(=O)C(NC(=O)c1ccc(F)cc1)C(C)C (stereo not drawn) | i
O=S1(=O)NCC2(CCN(Cc3ccoc3)CC2)Oc2ncccc21 | 50µM*
Cc1cccc([S+](=O)([O-])N2CCC3(CC2)OCCN(CC2CC2)C3=O)c1 | i
O=C(NCc1cccs1)c1nc(-c2cccnc2)c2ccccn12 | i
C[S+](=O)([O-])NCCn1ccc2cc(OC3CCN(C(=O)C4CCCC4)CC3)cnc21 | 35µM*
CCn1ncc(C(=O)Nc2ccc(F)cc2)c1C | i
CCOc1cc2c(cn1)NCCN(Cc1ccc3[nH]ccc3c1)C2 | 28µM*
COc1ccc(CCC(=O)N[C@@H]2CN(c3ccncn3)C[C@H]2CN(C)C)cc1 | i
Cc1ccccc1-c1nc(CNS(=O)(=O)c2ccc(Cl)cc2)c(C)o1 | i
O=C(NC1CCN(c2cc(-c3cccs3)[nH]n2)C1)c1ccc(F)cc1Cl (stereo not drawn) | 16µM*
CC(C)Cn1c(Oc2ccc(Cl)cc2)nc2c1c(=O)n(C)c(=O)n2C | i
CCc1cccc(NC(=O)C2CCc3ncc(-c4ccsc4)n3C2)c1 (stereo not drawn) | i
O=C(Cc1ccsc1)NCc1ccccc1 | i
COc1ccccc1CC(=O)N1CCCc2ncc(C(=O)NCCc3ccccc3)cc21 | i
CCCc1nnc(SCC(=O)Nc2ccccc2Cl)n1-n1cccc1 | i
COC(=O)NCCc1ccncc1 | i
SMILES | KDM5B inh
Cc1ccc(S(=O)(=O)N2CCCCC2C(=O)N2CCCCCC2)cc1 (stereo not drawn) | i
COCCNC(=O)c1ccc(CSc2nc3ccncc3n2Cc2ccccc2)cc1 | i
CN1c2cccnc2CN(C2CCC(CO)CC2)CC[C@H]1CO (stereo partly drawn) | i
Cc1ccc(OCCC(=O)N2CCN(S(=O)(=O)c3ccc(C)s3)CC2)cc1 | i
CCN(CC)c1cc(CCC(=O)NCCCN2CCN(C)CC2)ccn1 | 25µM*
Cc1cc(F)ccc1NC(=O)c1nn(CC(C)C)c(=O)c2ccccc12 | i
CCCOc1ccccc1NC(=O)c1cc2cccc(OC)c2oc1=O | i
OCC1CN(c2ncccn2)CC12CCN(C1CCSCC1)CC2 (stereo not drawn) | 32µM*
CCc1noc(-c2ccn3c(CNC(=O)CCC4CCCC4)nnc3c2)n1 | 4.5µM*
COc1ccc(-c2onc(C)c2C(=O)NCCOc2ccccc2)cc1 | i
COc1ccc(-c2cc(N3CCC(NC(=O)c4cccs4)CC3)n[nH]2)cc1 | i
COc1ccc(Nc2ccc3nnc(-c4ccccc4Cl)n3n2)cc1 | i
CC(=O)Nc1ccc(NC(=O)CSc2nnc3ccc(-c4ccc(F)cc4)nn23)cc1 | i
CCCCCn1nc(C(=O)NC2(C)CCS(=O)(=O)C2)c2ccccc2c1=O (stereo not drawn) | i
O=C(Cc1ccccn1)N1CCCN(c2nc3ncccc3o2)CC1 | i
COCCOc1ncccc1-c1noc([C@@H]2CCCN2C2CCN(C(C)=O)CC2)n1 | i
CC(NC(=O)C1CCCN(c2cnc3nccnc3c2)C1)c1cccnc1 (stereo not drawn) | i
Cc1cccc(-c2cccc(CCOc3cnc4c(ccn4CC(=O)O)c3)c2)c1 | 32µM*
O=c1cc(N2CCOCC2)oc2c(NCc3ccc(F)cc3)nccc12 | 35µM*
Cc1cc2nc(CSCC(=O)Nc3cccc(C)c3C)cc(=O)n2o1 | i
Cc1ccc(S(=O)(=O)NC[C@H]2O[C@@H](CC(=O)N3CCN(c4ccccc4)CC3)[C@H](O)[C@@H]2O)cc1 | i
COc1ccc(NC(=O)COC(=O)c2cc(=O)c3ccccc3o2)c(OC)c1 | i
O=C(NCc1ccc(S(=O)(=O)N2CCCC2)cc1)c1n[nH]c2ccccc12 | i
CC(=O)Nc1cc(C(=O)N2CCC(C)CC2)c2ccc(C)nc2c1 | 22µM*
CCOc1cc(C2/C(=C(\O)c3ccc(Cl)cc3)C(=O)C(=O)N2c2cc(C)on2)ccc1O (stereo not drawn) | i
SMILES | KDM5B inh
O=C(CC1CC2CCC1C2)NC12CC3CC(CC(C3)C1)C2 (stereo not drawn) | i
COc1ccccc1-c1[nH]nc2ncc(C(=O)N3C[C@@H](C)O[C@@H](C)C3)nc12 | i
Cn1cccc1CN1CCC2(CC1)CC(=O)Nc1ccccc1O2 | i
O=C(c1c[nH]c2ccccc12)N1CCC2(CC1)CN(c1ccncn1)CC2CO (stereo not drawn) | i
COc1ccc(-c2cc(C(=O)N3CCOCC3)c3c(C)nn(-c4ccccc4)c3n2)cc1 | 79µM*
CSc1ccc(-c2nc3c([nH]2)CC(C)(C)CNC3=O)cc1 | 28µM*
CCNC(=O)N1Cc2[nH]cnc2C[C@H]1c1nc(-c2ccc(F)c(Cl)c2)no1 | 40µM*
c1ccc(Nc2cc3c(cn2)CN(Cc2ccn[nH]2)CCN3)cc1 | i
Cc1cccnc1C(=O)N[C@@H]1CN(Cc2ccccc2)C[C@H]1CN(C)C | i
O=C(O)C1=NOC2CN(C(=O)c3ccc(C(F)(F)F)cc3)CC12 (stereo not drawn) | i
Cc1ccc(C(=O)N2CCC(CCC(=O)NCCc3c[nH]c4ccccc34)CC2)cc1 | i
COCC(=O)N1CC[C@H](c2nnc(-c3ccc(C)cc3)o2)C1 | i
Cc1ccc(-c2nnc([C@H]3CCN(C(=O)Nc4ccc(F)cc4)C3)o2)cc1 | i
CC(C)C(=O)N1N=C(c2ccco2)CC1c1ccc2nccnc2c1 (stereo not drawn) | i
COCCNC(=O)c1c(C)sc2ccn(Cc3ccc(F)cc3)c(=O)c12 | i
Cn1c(=O)n(C)c2cc(Sc3ccccc3Cl)c(NC(=O)C(C)(C)C)cc21 | i
Cc1noc(C)c1-c1cc(-c2cnn(C)c2)cn2cncc12 | 40µM*
CNC(=O)c1cc(-c2cnc(OC)nc2)cc2c1OCCN2Cc1cccnc1 | i
CCC(CC)C(=O)NC[C@H]1O[C@@H](CC(=O)N2CCN(c3ccccn3)CC2)[C@H](O)[C@@H]1O | 32µM*
Cc1nc2cc(-c3ccccc3)nn2c(C)c1CCC(=O)NCCc1ccccc1 | i
O=C(NC1CC1)c1cc(-c2ccccc2F)cc2c1OCCN2Cc1cccnc1 | 32µM*
C[C@@H]1CN(C2CCN(Cc3cnn(C)c3C3CC3)CC2)C[C@H](C)O1 | i
COc1ccc(C2(C(=O)N[C@@H]3CN(c4ccncn4)C[C@H]3CN(C)C)CC2)cc1 | i
N#CCN(CC#N)C(=O)Cc1cccs1 | i
CCOCC(=O)N1CCC(N2CC(OCC3CC3)C23CCCCC3)CC1 (stereo not drawn) | i
Cc1c(C(=O)N2CCOC(CCCC(C)C)C2)cnc2cc(=O)[nH]n12 (stereo not drawn) | i
Cn1nccc1-c1ncc2c(n1)OCCN(Cc1ccc(F)cc1F)C2=O | i
COc1cccc(-c2nnnn2[C@H]2CO[C@H]3[C@@H]2OC[C@@H]3NS(=O)(=O)c2ccccc2C#N)c1 | i
